From ChEMBL document CHEMBL1961873, “Compounds: GSK PKIS; Assays: Nanosyn kinase panel” (2012)

Columns and labels:
[1] = target: Protein kinase C gamma type (Homo sapiens) (UniProt P05129); conditions: at 1 µM;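 further: each value is an averaged percent inhibition of the enzyme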
[2] = target: T1, Protein kinase C iota type (Homo sapiens) (UniProt P41743); conditions: at 0.1 µM
T1 sequence (whole entry): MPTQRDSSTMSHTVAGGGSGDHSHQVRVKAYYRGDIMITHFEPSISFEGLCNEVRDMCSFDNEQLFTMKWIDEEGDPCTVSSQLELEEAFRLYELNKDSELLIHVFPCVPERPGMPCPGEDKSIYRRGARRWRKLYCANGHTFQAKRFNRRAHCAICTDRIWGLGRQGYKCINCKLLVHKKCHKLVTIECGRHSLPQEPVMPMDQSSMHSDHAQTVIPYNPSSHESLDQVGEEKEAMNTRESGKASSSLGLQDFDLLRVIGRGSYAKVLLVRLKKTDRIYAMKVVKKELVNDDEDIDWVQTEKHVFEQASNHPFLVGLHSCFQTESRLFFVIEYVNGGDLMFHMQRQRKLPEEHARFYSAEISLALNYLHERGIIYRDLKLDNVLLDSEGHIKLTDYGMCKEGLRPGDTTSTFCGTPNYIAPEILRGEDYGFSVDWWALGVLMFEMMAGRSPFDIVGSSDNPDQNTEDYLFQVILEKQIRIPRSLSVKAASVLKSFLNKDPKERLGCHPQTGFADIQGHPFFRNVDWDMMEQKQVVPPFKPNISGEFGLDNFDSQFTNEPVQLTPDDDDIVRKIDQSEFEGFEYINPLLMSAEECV

[3] = target: T1, Protein kinase C iota type (Homo sapiens); conditions: at 1 µM
[4] = target: Protein kinase C theta type (Homo sapiens) (UniProt Q04759); conditions: at 0.1 µM
Protein kinase C theta type (Homo sapiens), sequence (Q04759 whole entry, looked up): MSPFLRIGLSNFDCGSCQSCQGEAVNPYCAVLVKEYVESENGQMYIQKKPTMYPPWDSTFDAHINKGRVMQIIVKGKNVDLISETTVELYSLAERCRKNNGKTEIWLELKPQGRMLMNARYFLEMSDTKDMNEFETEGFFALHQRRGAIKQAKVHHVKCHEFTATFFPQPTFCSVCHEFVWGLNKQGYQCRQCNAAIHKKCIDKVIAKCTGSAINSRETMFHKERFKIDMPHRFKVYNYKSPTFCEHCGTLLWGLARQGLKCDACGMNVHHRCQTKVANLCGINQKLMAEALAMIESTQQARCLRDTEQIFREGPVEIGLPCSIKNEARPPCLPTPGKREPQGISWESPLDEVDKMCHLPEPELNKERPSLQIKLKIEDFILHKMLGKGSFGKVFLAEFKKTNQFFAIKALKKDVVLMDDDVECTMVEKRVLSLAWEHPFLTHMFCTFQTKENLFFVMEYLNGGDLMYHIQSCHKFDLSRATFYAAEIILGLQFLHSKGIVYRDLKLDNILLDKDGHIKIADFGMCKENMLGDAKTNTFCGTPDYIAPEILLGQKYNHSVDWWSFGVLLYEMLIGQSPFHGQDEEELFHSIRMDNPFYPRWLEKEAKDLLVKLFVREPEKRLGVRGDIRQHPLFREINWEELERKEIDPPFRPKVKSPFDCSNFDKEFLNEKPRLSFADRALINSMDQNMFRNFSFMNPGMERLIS

[5] = target: Protein kinase C theta type (Homo sapiens) (UniProt Q04759); conditions: at 1 µM
[6] = target: Protein kinase C beta type (Homo sapiens) (UniProt P05771); conditions: at 0.1 µM
Protein kinase C beta type (Homo sapiens), sequence (P05771 2-671 limits assumed): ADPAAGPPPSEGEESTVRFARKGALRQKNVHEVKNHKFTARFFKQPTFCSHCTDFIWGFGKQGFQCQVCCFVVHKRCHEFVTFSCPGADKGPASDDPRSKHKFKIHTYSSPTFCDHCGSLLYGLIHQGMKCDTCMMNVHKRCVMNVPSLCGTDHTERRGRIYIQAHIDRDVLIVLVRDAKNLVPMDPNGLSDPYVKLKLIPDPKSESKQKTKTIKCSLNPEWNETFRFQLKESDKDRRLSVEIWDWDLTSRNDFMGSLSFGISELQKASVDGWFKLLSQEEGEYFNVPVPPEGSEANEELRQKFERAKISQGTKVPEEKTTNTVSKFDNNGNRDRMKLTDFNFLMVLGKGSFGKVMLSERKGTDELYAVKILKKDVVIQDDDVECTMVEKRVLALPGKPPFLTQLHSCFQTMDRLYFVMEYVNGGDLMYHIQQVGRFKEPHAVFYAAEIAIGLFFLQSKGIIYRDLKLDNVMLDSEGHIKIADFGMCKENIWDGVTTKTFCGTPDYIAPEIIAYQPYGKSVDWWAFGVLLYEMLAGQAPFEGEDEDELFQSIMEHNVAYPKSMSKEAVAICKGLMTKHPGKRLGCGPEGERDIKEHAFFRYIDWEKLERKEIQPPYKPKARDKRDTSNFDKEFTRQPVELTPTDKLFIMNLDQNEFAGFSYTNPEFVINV

[7] = target: Protein kinase C beta type (Homo sapiens) (UniProt P05771); conditions: at 1 µM
[8] = target: T2, Serine/threonine-protein kinase D1 (Homo sapiens) (UniProt Q15139); conditions: at 0.1 µM
T2 sequence (whole entry): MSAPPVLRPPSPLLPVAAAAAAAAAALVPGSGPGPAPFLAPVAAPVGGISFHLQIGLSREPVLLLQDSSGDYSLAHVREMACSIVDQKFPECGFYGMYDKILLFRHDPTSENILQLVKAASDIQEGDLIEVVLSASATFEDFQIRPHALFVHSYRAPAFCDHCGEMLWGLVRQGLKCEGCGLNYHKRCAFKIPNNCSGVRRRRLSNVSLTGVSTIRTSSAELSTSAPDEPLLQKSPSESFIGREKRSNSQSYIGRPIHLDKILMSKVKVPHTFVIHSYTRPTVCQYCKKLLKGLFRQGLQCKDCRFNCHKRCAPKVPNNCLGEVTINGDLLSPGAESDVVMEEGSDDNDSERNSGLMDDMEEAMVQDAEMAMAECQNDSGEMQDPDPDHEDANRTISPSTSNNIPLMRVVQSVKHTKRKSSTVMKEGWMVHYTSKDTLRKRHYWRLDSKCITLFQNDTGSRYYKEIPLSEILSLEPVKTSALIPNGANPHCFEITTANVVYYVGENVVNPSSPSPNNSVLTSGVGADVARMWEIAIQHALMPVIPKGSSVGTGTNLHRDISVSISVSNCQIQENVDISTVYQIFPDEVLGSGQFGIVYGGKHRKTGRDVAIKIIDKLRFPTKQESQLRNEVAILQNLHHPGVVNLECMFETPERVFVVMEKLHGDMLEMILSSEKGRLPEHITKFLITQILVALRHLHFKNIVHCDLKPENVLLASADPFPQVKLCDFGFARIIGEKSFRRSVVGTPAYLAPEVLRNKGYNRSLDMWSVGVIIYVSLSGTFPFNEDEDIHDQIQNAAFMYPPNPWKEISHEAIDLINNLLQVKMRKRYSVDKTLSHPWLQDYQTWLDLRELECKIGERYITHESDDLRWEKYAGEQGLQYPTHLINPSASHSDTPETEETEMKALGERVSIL

[9] = target: T2, Serine/threonine-protein kinase D1 (Homo sapiens); conditions: at 1 µM
[10] = target: T3, Serine/threonine-protein kinase D2 (Homo sapiens) (UniProt Q9BZL6); conditions: at 0.1 µM
T3 sequence (whole entry): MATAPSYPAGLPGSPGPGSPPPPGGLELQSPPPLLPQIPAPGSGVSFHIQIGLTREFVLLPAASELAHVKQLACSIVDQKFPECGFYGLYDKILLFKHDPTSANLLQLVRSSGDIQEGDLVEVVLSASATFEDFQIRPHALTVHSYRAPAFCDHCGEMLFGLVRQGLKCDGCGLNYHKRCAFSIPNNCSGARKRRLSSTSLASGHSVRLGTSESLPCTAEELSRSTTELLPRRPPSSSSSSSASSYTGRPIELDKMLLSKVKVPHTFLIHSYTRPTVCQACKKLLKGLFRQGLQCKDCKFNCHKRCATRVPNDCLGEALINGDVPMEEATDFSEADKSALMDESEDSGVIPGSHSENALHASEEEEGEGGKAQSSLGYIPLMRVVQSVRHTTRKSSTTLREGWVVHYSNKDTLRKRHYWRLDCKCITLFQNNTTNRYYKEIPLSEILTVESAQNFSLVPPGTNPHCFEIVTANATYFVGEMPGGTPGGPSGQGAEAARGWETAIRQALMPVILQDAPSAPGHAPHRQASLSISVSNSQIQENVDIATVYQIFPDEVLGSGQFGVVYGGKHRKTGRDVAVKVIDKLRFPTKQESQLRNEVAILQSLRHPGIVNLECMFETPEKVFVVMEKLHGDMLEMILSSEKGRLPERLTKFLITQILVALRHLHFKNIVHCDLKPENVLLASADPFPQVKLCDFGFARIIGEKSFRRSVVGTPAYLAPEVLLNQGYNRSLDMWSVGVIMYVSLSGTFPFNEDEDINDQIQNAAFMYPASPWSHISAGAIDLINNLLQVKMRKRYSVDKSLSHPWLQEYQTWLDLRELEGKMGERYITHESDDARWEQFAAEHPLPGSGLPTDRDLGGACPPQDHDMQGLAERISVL

[11] = target: T3, Serine/threonine-protein kinase D2 (Homo sapiens); conditions: at 1 µM
[12] = target: T4, Serine/threonine-protein kinase D3 (Homo sapiens) (UniProt O94806); conditions: at 0.1 µM
T4 sequence (whole entry): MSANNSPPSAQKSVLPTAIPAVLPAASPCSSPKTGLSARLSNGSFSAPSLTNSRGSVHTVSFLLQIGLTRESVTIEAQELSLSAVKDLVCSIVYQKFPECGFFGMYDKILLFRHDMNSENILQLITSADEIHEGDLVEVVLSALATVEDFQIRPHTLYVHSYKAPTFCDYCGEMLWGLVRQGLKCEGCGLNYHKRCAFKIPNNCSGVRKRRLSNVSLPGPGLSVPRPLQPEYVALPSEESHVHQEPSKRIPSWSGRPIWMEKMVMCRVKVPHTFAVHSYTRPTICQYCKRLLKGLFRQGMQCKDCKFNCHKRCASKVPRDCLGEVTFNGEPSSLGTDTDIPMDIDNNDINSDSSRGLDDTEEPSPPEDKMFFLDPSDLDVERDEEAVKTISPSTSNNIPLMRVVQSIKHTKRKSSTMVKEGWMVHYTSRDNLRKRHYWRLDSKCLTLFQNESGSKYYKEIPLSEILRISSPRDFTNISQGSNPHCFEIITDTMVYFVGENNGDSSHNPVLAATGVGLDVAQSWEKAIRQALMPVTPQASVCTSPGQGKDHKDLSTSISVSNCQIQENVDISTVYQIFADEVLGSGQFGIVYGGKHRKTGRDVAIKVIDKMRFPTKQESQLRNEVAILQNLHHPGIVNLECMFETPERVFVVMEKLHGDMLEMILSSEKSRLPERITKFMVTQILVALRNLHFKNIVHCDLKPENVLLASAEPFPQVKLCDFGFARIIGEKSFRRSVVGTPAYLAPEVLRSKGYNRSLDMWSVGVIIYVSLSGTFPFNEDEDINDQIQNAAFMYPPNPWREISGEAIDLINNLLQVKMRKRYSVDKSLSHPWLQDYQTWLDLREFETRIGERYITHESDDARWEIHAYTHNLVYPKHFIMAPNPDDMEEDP

[13] = target: T4, Serine/threonine-protein kinase D3 (Homo sapiens); conditions: at 1 µM
[14] = target: T5, cGMP-dependent protein kinase 1 (Homo sapiens) (UniProt Q13976); conditions: at 0.1 µM
T5 sequence (whole entry): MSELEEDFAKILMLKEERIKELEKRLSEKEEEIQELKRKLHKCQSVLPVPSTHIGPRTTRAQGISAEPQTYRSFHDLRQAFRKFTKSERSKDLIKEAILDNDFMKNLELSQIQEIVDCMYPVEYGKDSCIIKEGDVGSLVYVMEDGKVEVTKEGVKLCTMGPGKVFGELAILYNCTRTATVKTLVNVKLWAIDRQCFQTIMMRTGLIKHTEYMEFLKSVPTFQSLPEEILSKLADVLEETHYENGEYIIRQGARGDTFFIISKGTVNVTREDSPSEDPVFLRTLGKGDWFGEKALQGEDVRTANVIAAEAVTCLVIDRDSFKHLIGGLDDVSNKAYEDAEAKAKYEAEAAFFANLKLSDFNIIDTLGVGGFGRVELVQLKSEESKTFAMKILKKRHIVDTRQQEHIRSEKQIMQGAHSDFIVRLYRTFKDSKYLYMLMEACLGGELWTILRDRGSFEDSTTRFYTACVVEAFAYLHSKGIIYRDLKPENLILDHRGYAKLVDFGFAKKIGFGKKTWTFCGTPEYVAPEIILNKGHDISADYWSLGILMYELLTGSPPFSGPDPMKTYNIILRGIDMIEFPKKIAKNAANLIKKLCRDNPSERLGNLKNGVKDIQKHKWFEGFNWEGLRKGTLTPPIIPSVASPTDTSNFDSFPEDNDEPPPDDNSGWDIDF

[15] = target: T5, cGMP-dependent protein kinase 1 (Homo sapiens); conditions: at 1 µM
[16] = target: T6, cGMP-dependent protein kinase 2 (Homo sapiens) (UniProt Q13237); conditions: at 0.1 µM
T6 sequence (whole entry): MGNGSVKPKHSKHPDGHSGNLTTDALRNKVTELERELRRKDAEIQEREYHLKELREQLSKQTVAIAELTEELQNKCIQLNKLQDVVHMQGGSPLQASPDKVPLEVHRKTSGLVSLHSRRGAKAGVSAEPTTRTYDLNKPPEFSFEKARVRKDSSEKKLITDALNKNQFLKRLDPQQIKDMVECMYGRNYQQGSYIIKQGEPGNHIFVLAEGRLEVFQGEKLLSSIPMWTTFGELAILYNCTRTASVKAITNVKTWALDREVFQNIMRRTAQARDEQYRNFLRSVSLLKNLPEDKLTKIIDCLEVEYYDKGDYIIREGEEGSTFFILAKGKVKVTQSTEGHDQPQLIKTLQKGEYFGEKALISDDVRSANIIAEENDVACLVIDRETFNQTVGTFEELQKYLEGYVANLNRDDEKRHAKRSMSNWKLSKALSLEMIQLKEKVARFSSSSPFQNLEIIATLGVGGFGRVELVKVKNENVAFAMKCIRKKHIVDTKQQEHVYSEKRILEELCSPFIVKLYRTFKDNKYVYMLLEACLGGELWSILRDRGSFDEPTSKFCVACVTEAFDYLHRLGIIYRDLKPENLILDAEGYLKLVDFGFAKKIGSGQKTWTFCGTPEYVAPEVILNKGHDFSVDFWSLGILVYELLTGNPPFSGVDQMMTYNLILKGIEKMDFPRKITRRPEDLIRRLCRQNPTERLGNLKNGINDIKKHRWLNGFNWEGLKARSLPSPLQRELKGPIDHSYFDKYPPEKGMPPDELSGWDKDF

[17] = target: T6, cGMP-dependent protein kinase 2 (Homo sapiens); conditions: at 1 µM
[18] = target: T7, cAMP-dependent protein kinase catalytic subunit PRKX (Homo sapiens) (UniProt P51817); conditions: at 0.1 µM
T7 sequence (whole entry): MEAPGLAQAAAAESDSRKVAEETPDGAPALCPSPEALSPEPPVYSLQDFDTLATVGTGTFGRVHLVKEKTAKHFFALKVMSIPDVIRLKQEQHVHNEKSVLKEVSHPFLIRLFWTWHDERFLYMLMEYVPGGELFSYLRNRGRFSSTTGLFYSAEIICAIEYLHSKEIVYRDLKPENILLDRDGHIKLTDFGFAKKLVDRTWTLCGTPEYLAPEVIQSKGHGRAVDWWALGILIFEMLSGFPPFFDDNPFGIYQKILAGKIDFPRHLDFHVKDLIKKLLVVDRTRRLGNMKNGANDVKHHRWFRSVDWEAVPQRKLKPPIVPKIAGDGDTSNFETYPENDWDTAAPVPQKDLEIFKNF

[19] = target: T7, cAMP-dependent protein kinase catalytic subunit PRKX (Homo sapiens); conditions: at 1 µM
[20] = target: Rho-associated protein kinase 1 (Homo sapiens) (UniProt Q13464); conditions: at 0.1 µM;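 further: values are mean percent inhibition of ROCK1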
Rho-associated protein kinase 1 (Homo sapiens), sequence (Q13464 2-1354 limits assumed): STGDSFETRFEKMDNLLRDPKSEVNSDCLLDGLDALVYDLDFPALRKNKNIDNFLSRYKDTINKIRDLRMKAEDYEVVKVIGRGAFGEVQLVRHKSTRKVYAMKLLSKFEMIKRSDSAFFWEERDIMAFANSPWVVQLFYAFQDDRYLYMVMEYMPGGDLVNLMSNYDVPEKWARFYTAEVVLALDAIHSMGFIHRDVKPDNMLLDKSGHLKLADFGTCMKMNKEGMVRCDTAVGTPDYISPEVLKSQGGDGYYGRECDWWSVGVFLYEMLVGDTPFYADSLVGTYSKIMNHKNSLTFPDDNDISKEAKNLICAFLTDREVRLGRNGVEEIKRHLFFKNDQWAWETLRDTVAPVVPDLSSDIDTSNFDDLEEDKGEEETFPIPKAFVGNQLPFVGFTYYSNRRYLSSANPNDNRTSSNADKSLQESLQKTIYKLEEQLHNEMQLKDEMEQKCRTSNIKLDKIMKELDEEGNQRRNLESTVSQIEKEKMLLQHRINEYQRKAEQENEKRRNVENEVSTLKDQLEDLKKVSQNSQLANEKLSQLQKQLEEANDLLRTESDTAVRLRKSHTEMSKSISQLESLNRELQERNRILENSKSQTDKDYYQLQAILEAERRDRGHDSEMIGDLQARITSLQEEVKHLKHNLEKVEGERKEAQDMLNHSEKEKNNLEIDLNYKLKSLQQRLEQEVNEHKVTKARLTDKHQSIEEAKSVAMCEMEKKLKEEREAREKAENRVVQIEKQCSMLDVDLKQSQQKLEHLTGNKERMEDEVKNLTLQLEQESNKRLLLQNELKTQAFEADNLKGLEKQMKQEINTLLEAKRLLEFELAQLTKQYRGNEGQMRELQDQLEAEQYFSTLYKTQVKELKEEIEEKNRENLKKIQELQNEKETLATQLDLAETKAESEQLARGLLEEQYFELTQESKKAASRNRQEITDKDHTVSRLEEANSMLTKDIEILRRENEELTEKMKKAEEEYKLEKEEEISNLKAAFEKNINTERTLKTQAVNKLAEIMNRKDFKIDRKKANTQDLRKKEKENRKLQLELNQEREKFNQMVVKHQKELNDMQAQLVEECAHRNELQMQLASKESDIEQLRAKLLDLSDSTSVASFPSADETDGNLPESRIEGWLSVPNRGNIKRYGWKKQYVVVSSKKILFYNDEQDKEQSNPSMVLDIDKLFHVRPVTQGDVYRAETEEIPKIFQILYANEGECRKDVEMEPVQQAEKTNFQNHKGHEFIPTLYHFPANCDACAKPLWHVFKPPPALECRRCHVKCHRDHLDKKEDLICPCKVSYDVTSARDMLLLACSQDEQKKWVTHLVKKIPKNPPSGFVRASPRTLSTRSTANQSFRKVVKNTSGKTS

| Structure (SMILES) | inhibition [1] [%] | inhibition [2] [%] | inhibition [3] [%] | inhibition [4] [%] | inhibition [5] [%] | inhibition [6] [%] | inhibition [7] [%] | inhibition [8] [%] | inhibition [9] [%] | inhibition [10] [%] | inhibition [11] [%] | inhibition [12] [%] | inhibition [13] [%] | inhibition [14] [%] | inhibition [15] [%] | inhibition [16] [%] | inhibition [17] [%] | inhibition [18] [%] | inhibition [19] [%] | inhibition [20] [%] |
| --- | --- | --- | --- | --- | --- | --- | --- | --- | --- | --- | --- | --- | --- | --- | --- | --- | --- | --- | --- | --- |
| CCc1cccc(NC(=O)Nc2ccc(Oc3ccc4nc(NC(=O)OC)[nH]c4c3)cc2)c1 | 2 | 0.46 | -1.58 | 0.42 | 1.12 | -0.27 | -1.17 | 1.25 | 1.01 | 0.52 | 1.88 | 1.72 | 0.75 | -0.2 | 3.08 | 0.88 | 0.86 | 0.91 | 3.18 | 12.1 |
| Cc1nnc(-c2ccc(C)c(-c3ccc(C(=O)Nc4cccc(C#N)c4)cc3)c2)o1 | 5.13 | -0.73 | -1.05 | 1 | 1.47 | 1.09 | 1.38 | 4.29 | 4.48 | 2.17 | 3.13 | 2.37 | 3.16 | 0.21 | 2.16 | 1.21 | 3.35 | 0.63 | 1.68 | -0.21 |
| COc1cc2ncn(-c3cc(O[C@H](C)c4ccccc4Cl)c(C(N)=O)s3)c2cc1OC | 4.01 | 2.97 | 0.22 | 3.41 | 4.9 | 2.75 | 3.52 | 1.04 | 3.84 | 2.69 | 4.06 | 2.93 | 2.62 | 3.62 | 4.56 | 3.5 | 5.66 | 2.91 |  | 1.18 |
| O=C(Nc1n[nH]c2nc(-c3ccco3)c(Br)cc12)C1CC1 | 3.32 | 0.86 | 2.37 | 1.29 | 0.79 | 0.69 | 1.19 | 2.8 | 5.78 | 3 | 5.03 | 3.1 | 4.81 | 2.39 | 3.36 | 1.15 | 1.85 | 1.8 | -0.27 | 0.16 |
